Data from PMC4552634, “A New Set of Chemical Starting Points with Plasmodium falciparum Transmission-Blocking Potential for Antimalarial Drug Discovery” (PLoS ONE, 2015).
The campaign covered roughly 13,000 compounds. About 3,200 (25%) showed an effect of 50% or more. Some of the results follow.

Each compound was assayed on P. falciparum stage V gametocytes. Conditions: 48 h, 5 µM; inhibitor.
Design: BacTiter-Glo ATP luminescence viability of purified stage V gametocytes in 384-well plates, per cent inhibition versus DMSO

SMILES | % Inhibition
CC(=NN=C(N)N)c1ccc2c(ccc3ccccc32)c1 [TCMDC-137669] | 96.96%
NC1CCN(Cc2ccc(-c3ccc(-c4nc5ccc(F)cc5[nH]4)s3)cc2)C1 (stereo not shown) [TCMDC-133854] | 66.76%
Cc1ccc(CN2CCN(Cc3cccc(NC(=O)c4cccs4)c3)CC2)cc1C [TCMDC-141888] | 86.1%
O=C(/C=C/c1ccc(Cl)c(Cl)c1)N1CCC(CN2CCC(c3c(-c4ccc(F)cc4)[nH]c4ccccc34)CC2)CC1 [TCMDC-140654] | 18.04%
CCC(CC)NCc1c(O)ccc2c(CNC(CC)CC)c(O)ccc12 [TCMDC-137581] | -56.22%
Cc1cc(NC(=O)N=C(N)N)ccc1Cl [TCMDC-137470] | 23.53%
O=C(Nc1cccc(OC2CCN(Cc3ccccc3)CC2)c1)c1ccc([N+](=O)[O-])cc1 [TCMDC-139543] | 0.689%
FC(F)(F)c1ccc2[nH]c(-c3cccc(-c4ccc(CNCC5CCCO5)cc4)c3)nc2c1.O=C(O)C(F)(F)F (stereo not shown) [TCMDC-133103] | -16.51%
C=C(C)C1CC=C(CN2CCCC(n3ccc4cc(NC(=O)c5ccco5)ccc43)CC2)CC1 (stereo not shown) [TCMDC-135090] | -20.08%
CC(=O)Oc1c(C2CCN(CCCCNC(=O)c3ccc(-c4ccc(C#N)cc4)cc3)CC2)ccc2c1CCCC2 [TCMDC-138650] | -28.73%
CCCC(CNCc1ccc(Cl)c(C(F)(F)F)c1)CNc1nc2ccncc2[nH]1 (stereo not drawn) [TCMDC-141057] | 56.14%
CCN(c1cc(C)nc(Nc2ccc(Cl)cc2)n1)[C@H]1CCN(Cc2ccccc2)C1 [TCMDC-132205] | -28.73%
N#Cc1ccc(N2CCN(Cc3cccc(-c4ccc(-c5nc6cc(C(F)(F)F)ccc6[nH]5)s4)c3)CC2)nc1.O=C(O)C(F)(F)F [TCMDC-133114] | -37.6%
CCCCCCN(CCCCCC)CC(O)c1cc(-c2ccc(Cl)cc2)nc2c(C)cc(C)cc12 (stereo not drawn) [TCMDC-125503] | -72.43%
CN1CCC(NCc2ccc(-c3ccc(Cl)cc3)cc2)CC1 [TCMDC-141355] | 54.41%
CCOCc1cnc(C)nc1NCC(=O)c1c(C)[nH]c2cc(C)ccc12 [TCMDC-124067] | -5.397%
COCCCNc1sc(S(=O)(=O)c2ccccc2)nc1S(=O)(=O)c1ccc(C)cc1 [TCMDC-125275] | -13.04%
Cc1cccc(CCNC(=O)c2cc(Br)cc(N3CCN(c4ccncc4)CC3)c2)c1 [TCMDC-135149] | -71.81%
Cc1cccc(C(=O)Nc2ccnc(N(C)CCCN(C)Cc3cccc(C#N)c3)c2)c1 [TCMDC-134968] | 26.78%
Fc1ccc2nc(-c3ccc(-c4ccc(CN5CCN(c6cnccn6)CC5)cc4)s3)[nH]c2c1 [TCMDC-133893] | 9.584%
COc1ccc(C(=C(C)CC(C)C(=O)O)c2ccccc2)cc1 (stereo not drawn) [TCMDC-131745] | -8.546%
CCOc1ccc2nc(C)cc(NN=Cc3cccnc3)c2c1 [TCMDC-142047] | 3.839%

SMILES | % Inhibition
Cn1cncc1-c1cc2c(Nc3ccc(OCc4ccccc4)cc3)ncnc2cn1 [TCMDC-137188] | -27.44%
NC1=NC(Cc2ccccc2)(c2ccncc2)C(=O)N1CCCc1ccccc1 (stereo not shown) [TCMDC-136557] | 2.084%
CC(C)C(C(=O)Nc1ccc(S(=O)(=O)N(C)C)cc1)c1ccc(Cl)cc1 (stereo not drawn) [TCMDC-125113] | 56.45%
Oc1ccccc1CCNCC1CCc2ccccc2C1 (stereo not drawn) [TCMDC-138024] | -11.67%
CN(C)CCNCc1ccc(-c2ccc3c(Nc4ccc(Oc5ccccc5)cc4)ccnc3c2)o1 [TCMDC-138399] | 96.18%
N#Cc1cncc(-c2nc3c(N4CCC(Cc5ccccc5)CC4)cccc3n2C2CCNC2)c1 (stereo not shown) [TCMDC-133545] | 7.232%
Cc1ccc(NC(=O)c2cc(Br)cc(N3CCCN(C)CC3)c2)cc1F [TCMDC-135143] | -89.56%
CCc1ccc(CN2CCCCC(NC(=O)c3cc(-c4ccccc4F)cs3)C2)cc1 (stereo not shown) [TCMDC-134461] | -44.42%
O=C(CN1CCN(C(=O)c2ccco2)CC1)Nc1ccc(Br)cc1Cl [TCMDC-124619] | -12.46%
CC(O)c1cccc(-c2ccc(Nc3ccnc4cc(-c5nccs5)ccc34)cc2)c1 (stereo not shown) [TCMDC-138331] | -54.01%
CN(C)CCOc1ccc(NC(=O)Nc2ccnc3c(Br)cccc23)cc1Cl [TCMDC-140325] | 18.67%
CC(C)C[C@H](NC(=O)c1cc2ccccc2s1)C(=O)N[C@H]1CCN(Cc2ccc(OCCCN(C)C)c(Cl)c2)C1 [TCMDC-140291] | 44.54%
O=C(/C=C/c1ccc(Cl)c(Cl)c1)NCCCCCN1CCCN(C(=O)Nc2cc(F)cc(F)c2)CC1 [TCMDC-135751] | -53.24%
Cn1ccnc1CNC(=O)c1ccc(-c2ccc(-c3nc4cc(C(F)(F)F)ccc4[nH]3)s2)cc1 [TCMDC-132353] | 3.481%
O=C(COc1ccccc1Cl)N1CCc2cc3nccc(N4CCN5CCC[C@H]5C4)c3cc21 [TCMDC-140049] | 15.14%
Cc1cc(F)ccc1-c1nc(NCCCNCCc2ccccc2)nc2c1ccc(=O)n2-c1c(F)cccc1F [TCMDC-141804] | 83.84%
NC(=Nc1nc(-c2ccccn2)cc2ccccc12)c1cccc(Cl)c1 [TCMDC-123745] | 62.24%
Cc1cccc(CN2CCC(CNC(=O)c3cc4c(-c5ccccc5F)nn(C)c4s3)CC2)c1 [TCMDC-124566] | 59.21%
COc1cc(NC(=O)c2sc(-c3ccc(Cl)cc3)cc2NC(=O)c2cccnc2)ccc1OCCN1CCCC1 [TCMDC-135397] | 125.5%
CCc1cn2c3c(cc(C(=O)N[C@@H](Cc4cc(F)cc(F)c4)[C@H](O)CNC4CC4)cc13)N(C)S(=O)(=O)CC2 [TCMDC-135673] | 30.94%
Cc1ccc2[nH]c3c(c2c1)CC(C(=O)NCCC(C)C)NC31CCN(Cc2ccccc2)CC1 (stereo not shown) [TCMDC-141090] | 28.05%
COc1cc2nc(N3CCC(CNC(=O)c4cccc5cccnc45)CC3)nc(N)c2cc1OC [TCMDC-138181] | 14.63%

SMILES | % Inhibition
CN(C)Cc1ccc(-c2cc3ncnc(Nc4ccc(OCc5cccc(F)c5)c(Cl)c4)c3s2)[nH]1 [TCMDC-135507] | 40.2%
O=C(Nc1cccc(C(F)(F)F)c1)c1cccc2[nH]c(C(F)(F)F)nc12 [TCMDC-141579] | 65%
CCCOc1ccc(C(=O)Nc2nonc2-c2ccc(OC)c(OC)c2)cc1 [TCMDC-125471] | 84.04%
Nc1ncc(-c2cccc(F)c2)cc1-c1nc2ccc(F)cc2[nH]1 [TCMDC-133132] | -10.73%
COc1ccc2nccc(N3CCC(CCNCc4cc5c(cn4)OCCO5)CC3)c2n1 [TCMDC-133538] | 80.45%
CC(C)CC(=O)N1CCNC[C@@H]1C(=O)NC1CC1 [TCMDC-141241] | 28.73%
Oc1ccc(Cc2ccccc2)cc1CNC1CCCCC1 [TCMDC-137598] | 6.281%
COc1ccc(Nc2nc(NN=Cc3cc(Br)c(O)cc3O)nc(Nc3ccc([N+](=O)[O-])cc3)n2)cc1 [TCMDC-124181] | 28.04%
CC1(C)N=C(N)N=C(N)N1OCCSCc1cc(Cl)sc1Cl [TCMDC-131620] | 30.29%
COc1ccc(C2C(C(=O)Nc3cc(Cl)c(OC)cc3OC)c3ccccc3C(=O)N2C)cc1 (stereo not drawn) [TCMDC-123596] | 80.19%
CCC(C)NS(=O)(=O)c1ccc2nc(Nc3cccc(SC)c3)n(C(C)C(C)C)c2c1 (stereo not shown) [TCMDC-136237] | -59.9%
Cc1cccc2nc(-c3ccc(-c4ccc(C(=O)NCCN5CCCC5)cc4)s3)[nH]c12 [TCMDC-132316] | 46.47%
N#Cc1cnc2cc(-c3cnc(CNCCN4CCOCC4)s3)ccc2c1Nc1ccc(Oc2ccccc2)cc1 [TCMDC-138611] | 2.275%
O=C(/C=C/c1ccccc1)N1CCOC(CCN2CCC(c3ccccc3)CC2)(c2ccc(Cl)c(Cl)c2)C1 (stereo not shown) [TCMDC-135350] | 15.63%
Clc1ccc2c(N3CCCNCC3)ccnc2c1 [TCMDC-124813] | -27.2%
COc1ccc2nc3ccccc3c(NCCN3CCN(C)CC3)c2c1 [TCMDC-138017] | 69.17%
COc1ccc(NC(=O)[C@H](CC(C)C)Nc2ccnc(NCCc3ccc(F)cc3)n2)cc1 [TCMDC-134826] | 23.86%
COc1cc(C(=O)Nc2cccc(-c3nc4ccccc4[nH]3)c2)ccc1OC(C)=O [TCMDC-123603] | -70.82%
O=c1cnc2ccc(F)cc2n1CCN1CCC(NCc2cc(-c3ccccc3)cs2)CC1 [TCMDC-135134] | -21.73%
COc1cc(-c2nc(-c3ccc4c(c3)CCC4=NO)c(-c3ccncc3)[nH]2)ccc1OCCN1CCN(C)CC1 [TCMDC-141256] | -11.77%
